# Assay outcomes as filed in PubChem BioAssay.
# Only some compounds are listed: those with a hit (about 19% of all), similar ones and a draw of the others.
# TDP1 cell noCPT: qHTS for Inhibitors of human tyrosyl-DNA phosphodiesterase 1 (TDP1): qHTS in cells in absence of CPT; DT40 Tdp1-/- hTDP1 cells, no CPT, ATP luminescence, 48 h; Potency, µM (top dose mostly 46.2 µM), inactives show at the highest dose activity change, negative = growth inhibition, usual class: inhibitors; hit rate 15% among 420,000; AID 686978, 2013; further: potency means the concentration at half of the fitted maximal effect; nearly all actives have a fitted effect of over 55% in size
#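 Compound effects on proliferation are scored in DT40 Tdp1-/-;hTDP1 cells in the absence of CPT. ATP levels (CellTiter-Glo luminescence) are recorded after a ≥48 hr, 37 °C incubation.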
# HT1080 IDH1KD tx: toxicity to HT-1080 IDH1 knockdown cells (counter line); AID 686971; Potency, µM (series often up to 46.1 µM), for inactives: at the highest dose activity, negative = toxicity, usual class: cytotoxic; HT-1080 IDH1 knockdown viability, ATP luminescence, 48 h; hit rate 2% among 360,000;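 further: potency means the concentration at half of the fitted maximal effect; 0% = DMSO wells and -100% = cell-free medium wells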
#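 % activity derives from luminescence (CellTiter-Glo), normalised to DMSO and no-cell wells. HT-1080-IDH1KD cells, 750/well, had 48 h compound exposure at 37 °C.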
# HT1080-NT tox: kills 2HG-producing HT-1080-NT fibrosarcoma cells | HT-1080-NT fibrosarcoma viability, CellTiter-Glo ATP luminescence, 48 h | Potency, µM (series often up to 46.1 µM), for inactives: at the top dose activity, negative = less viability, hits mostly cytotoxic | hit rate 1.6% among 360,000 | AID 686970;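 further: NT is the 2HG producing partner of a matched IDH1 knockdown line; potency means the concentration at half of the fitted maximal effect; 0% = DMSO-treated cells and -100% = media-only wells without cells; nearly all actives have a fitted effect of over 55% in size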
#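 Fibrosarcoma NT cells, 750 per well in 5% FBS RPMI, were exposed to compound for 48 hours. Viability: CellTiter-Glo luminescence.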
# ELG1 DNA repair: inhibitors of ELG1-dependent DNA repair in HEK293T cells; Potency, µM (highest dose often 46.1 µM), for inactives: at the highest dose activity change, negative = inhibition, hits mostly inhibitors; hit rate 2.3% among 330,000; HEK293T ELG1-luciferase reporter, luminescence, 16 h; DNA damage induced by 5-fluorouridine; further: potency means the concentration at half of the fitted maximal effect; nearly all actives have a fitted effect of over 55% in size
#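 Luminescence from the luciferase reporter, measured 30 min after ONE-Glo reagent at room temperature, was the read-out. Beforehand, 2,000 cells per well were exposed for 16 hr at 37 °C to 5-fluorouridine together with compound or vehicle.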
# TDP1 cell CPT: growth inhibition of DT40 Tdp1-/-;hTDP1 cells with camptothecin (screen for TDP1 inhibitors); chicken DT40 Tdp1-/-;hTDP1 cells + 20 nM CPT, ATP luminescence, 48 h; Potency, µM (series often up to 46.2 µM), for the others: at the highest dose activity change, negative = growth inhibition, hits mostly inhibitors; hit rate 12% among 420,000; AID 686979; further: potency means the concentration at half of the fitted maximal effect; nearly all actives have a fitted effect of over 55% in size
#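 Chicken DT40 Tdp1-/- cells stably complemented with human TDP1 were seeded at 400 cells/well in medium containing 20 nM camptothecin, exposed to pin-transferred compounds, and grown at 37 °C for at least 48 hr. Viability was read as ATP luminescence.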
# IL1B secr inh: inhibitors of inflammasome signaling (IL-1 beta secretion); activity change, % at 57.5 µM; hit rate 4.7% among 360,000; AID 743279; THP-1 LPS/ATP IL-1B secretion, AlphaLISA, 16 h; hits give low values; in the data active means activity change below about -50%; inconclusive means mostly about -30% to -49%
#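 THP-1 cells pretreated 1 hr with compounds (up to 57.5 uM final), then stimulated with LPS (250 ng/mL final) plus ATP (1.25 mM final); secreted IL-1B measured by AlphaLISA after 16 hr, decreased signal indicating inhibition.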
# * hit, by the source's call; i = inactive; ? = inconclusive; nt = no result given; ! = not confirmed by another sample. Unless noted, the call rests on the fitted dose curve; in most records, active means well fitted curve in the direction sought with a large enough effect; inconclusive means small, poorly fitted or top-dose-only effect, or another doubt; inactive means no such curve, though single readings can be large; an effect the other way counts as inactive or inconclusive. Unless noted, on the % scale 0 is the no-effect control and ±100 the full control effect.
SMILES,TDP1 cell noCPT,HT1080 IDH1KD tx,HT1080-NT tox,ELG1 DNA repair,TDP1 cell CPT,IL1B secr inh
CCCN1C(=O)C(Cc2nc3ccccc3c(=O)n2CC)c2cc(Br)ccc21 (centres undefined),1.2µM*,nt,nt,nt,1.2µM*,nt
Cc1ccc(-c2cc(C(=O)Nc3cccnc3)c3ccccc3n2)s1,?,9%,-1%,-3%,?,i
CN(CC(=O)N1CCN(Cc2ccccc2)CC1)S(=O)(=O)c1cccc2nsnc12,?,5%,-1%,?,-28%,15
Cc1c(C)c2cc3c(C)coc3cc2oc1=O,20%,13%,2%,3%,8%,-51*
COc1cccc(NC(=O)N(CCC(C)C)C2CCN(C(C)C)CC2)c1,?,nt,nt,nt,-5%,nt
COc1ccc(-n2c3c(c(=O)[nH]c2=O)C(NC(=O)c2ccncc2)(C(F)(F)F)C(=O)N3)cc1 (centres undefined),10%,6%,-8%,12%,0%,2
Cc1ccsc1/C=N/NC(=O)c1ccc(Cn2cc(Br)cn2)o1,?,3%,0%,-8%,-21%,8
Cc1c(Cl)cccc1NC(=O)Cc1cccs1,16%,4%,2%,2%,-12%,0
CCN(c1ccccc1)S(=O)(=O)c1ccc(C(=O)NCc2ccco2)cc1,?,-5%,0%,?,?,12
O=C(CCN1C(=O)C2C3CC(C(Br)C3Br)C2C1=O)OCC(=O)c1cccc([N+](=O)[O-])c1 (centres undefined),-14%,-20%,-5%,?,4%,37
ON=C(CCc1ccccc1)c1ccccc1,?,-14%,-7%,nt,?,8
COc1ccc(NC(=O)C(=O)NCC2CCCN2S(=O)(=O)c2ccc(C)cc2)cc1 (centres undefined),0.018µM*,0.052µM*,0.21µM*,-20%,0.0058µM*,58
COC(=O)COc1cccc(-n2cnnn2)c1,3%,8%,-3%,-10%,13%,19
Cc1cn(C)c(CC(=O)NCc2ccc(F)cc2)c1C(=O)O,-2%,nt,nt,nt,4%,nt
O=C1/C(=C/c2ccccc2)CN(C(=O)CCN2CCOCC2)C/C1=C\c1ccccc1,1.8µM*,?,?,nt,1.6µM*,-101*
Cn1cccc1C(=O)NCc1ccc(S(N)(=O)=O)cc1,4%,5%,0%,1%,2%,16
COc1cccc(N2CCN(C(=O)C3CCC(CNS(=O)(=O)c4ccc(Br)s4)CC3)CC2)c1 (centres undefined),6.5µM*,nt,nt,nt,7.3µM*,nt
COc1cccc(-c2cc(NCc3ccccc3OC)ncn2)c1,?,nt,nt,nt,4.1µM*,nt
CN(C)c1ccc(NC(=O)Nc2nc(C(N)C3CCCCC3)cs2)cc1 (centres undefined),21µM*,?,?,nt,18µM*,-60*
COc1ccc(OCCN2CCC(C(=O)NC(c3ccsc3)c3ccccc3C)CC2)cc1 (centres undefined),?,?,?,nt,?,-67*
O=S(=O)(c1cnc[nH]1)N1CCN(C(c2ccc(F)cc2)c2ccc(F)cc2)CC1,?,1%,9%,12%,-28%,2
O=C(CSc1cn(CCNC(=O)c2cccs2)c2ccccc12)NC1CCCC1,16µM*,0%,-1%,?,16µM*,-7
CCOc1ccc(-c2nnc(-c3ccccc3)n2-c2ccccc2)cc1,10µM*,11%,2%,?,?,0
COc1ccc(N2CCN(C(c3cccs3)C(C)NS(=O)(=O)c3ccccc3)CC2)cc1 (centres undefined),13µM*,-10%,4%,?,21µM*,-4
C=CC[C@@H](CC(=O)N[C@@H](CO)Cc1ccccc1)C(=O)N[C@H](C)COC(=O)[C@@H](CC=C)Cc1ccc(F)cc1,-18%,6%,6%,7%,-25%,16
SMILES,TDP1 cell noCPT,HT1080 IDH1KD tx,HT1080-NT tox,ELG1 DNA repair,TDP1 cell CPT,IL1B secr inh
O=C(NC(=S)NC1C2CC3CC(C2)CC1C3)c1ccccc1 (centres undefined),?,?,-27%,13%,?,68
CCc1nn2c(=O)cc(COC(=O)c3ccccc3)nc2s1,-2%,nt,nt,nt,-15%,nt
COc1ccc(C(=O)Nc2cccc(-c3ccc4nncn4n3)c2)cc1,15µM*,?,-9%,11%,15µM*,21
O=C(Nc1nnc(C(F)(F)F)s1)c1ccc(Br)s1,15µM*,?,?,?,13µM*,-55*
COc1ccc(CN(C(=O)Nc2cccc(OC)c2)C2CCN(C(C)=O)CC2)cc1,-16%,nt,nt,nt,-13%,nt
O=C(c1ccoc1)N1CCN(c2cc(-c3ccncc3)nc3cc(-c4cccc(Cl)c4)nn23)CC1,5.8µM*,1%,0%,nt,13µM*,-11
O=C(c1ccccc1)c1ccc(Oc2ccc([N+](=O)[O-])cc2[N+](=O)[O-])cc1,?,12µM*,15µM*,nt,?,-95*
CCOC(=O)c1c(C)sc2c1N(C(=O)CCl)c1cc(Cl)ccc1S2,4.1µM*,18µM*,23µM*,?,4.1µM*,-101*
CCCc1nnc(NC(=O)CCC(=O)Nc2ccc(Cl)cc2)s1,21%,0%,7%,?,-3%,35
CC(CCN1C(Nc2ccccc2)=NC[C@@H]1Cc1ccccc1)c1ccccc1 (some centres undefined),18µM*,-13%,-1%,?,?,-23
CCOC(=O)c1cc2c(C)n(-c3ccc(C)cc3)c(C)c2ccc1=O,8.2µM*,-20%,-29%,?,15µM*,-66*
Oc1ccccc1N1CCN(c2nc(-c3cccs3)nc3ccccc23)CC1,?,-5%,-1%,?,-90%,-14
